Inconclusive results are not listed. Activity calls are given as the source filed them. Unless noted, calls come from the whole dose curve; as a rule, active = well fitted curve in the direction sought with a large enough effect; inconclusive = small, poorly fitted or top-dose-only effect, or another doubt; inactive = no such curve, though single readings can be large; an effect the other way counts as inactive or inconclusive.
Columns and labels:
[1] = molecular target: Lysosomal acid glucosylceramidase (Homo sapiens) (UniProt P04062); experiment: Glucocerebrosidase-p2 (AID 348; in the data active = potency below about 10 µM; note: potency is the fitted concentration of half-maximal effect); settings: purified GBA, blue fluorogenic substrate, 40 min
How it was run: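 Normal human glucocerebrosidase (0.2 nM) with blue fluorogenic substrate (80 uM final) in citrate/phosphate pH 5.9 with 10mM sodium taurocholate, 0.01% tween-20; 40 min RT, NaOH/glycine stop; fluorescence Ex 365/Em 440; AC50 from a titration from 0.6 nM upwards.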

[2] = AP1 Signaling Pathway (AID 357; active = well fitted curve in either direction with a large enough effect, not every such curve was filed as active;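 note: ME-180 reporter cells stimulated with EGF at its EC50 level; % is set by controls: 0 for no effect and ±100 for the full control effect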); settings: ME-180 AP-1-bla reporter, EGF-induced, beta-lactamase ratio, 5 h; at 7.69 µM (top of the series) unless noted
How it was run: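 Cells are seeded overnight, exposed to compound titrations and an EC50 level of EGF for 5 hours at 37 °C, then loaded with CCF4 dye for 2.5 hours. Beta-lactamase activity under the AP-1 element is read as a blue/green ratio.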

[3] = NFAT Signaling Pathway (AID 444; active = well fitted curve in either direction with a large enough effect, not every such curve was filed as active;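 note: carbachol stimulus at about its EC50 of 1 µM final; % is set by controls: 0 for no effect and ±100 for the full control effect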); settings: Jurkat NFAT-bla M1, carbachol, beta-lactamase ratio, 5 h; at 7.69 µM (top of the series) unless noted
How it was run: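 Jurkat cells carrying an NFAT-driven β-lactamase reporter and co-transfected muscarinic M1 receptor were treated with compound plus carbachol (1 uM final, an EC50 level) for 5 h at 37 °C. CCF4 loading followed for 1 h at RT; 460/530 nm ratio gave %activity.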

[4] = Stat Signaling Pathway (AID 446; active = well fitted curve in either direction with a large enough effect, not every such curve was filed as active;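 note: ME-180 cervical cancer cells given 40 pM IL-6 alongside compound; SIE-controlled beta-lactamase reporter measured as 460/530 nm FRET emission ratio; % is set by controls: 0 for no effect and ±100 for the full control effect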); settings: ME-180 (cervical carcinoma) SIE beta-lactamase reporter, IL-6 stimulated, 5 h; at 7.69 µM (top of the series) unless noted
How it was run: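 Compound effects on IL-6-induced STAT reporter activity were measured in ME-180 cells. After overnight culture, cells were co-treated with 40 pM IL-6 for 5 hrs before beta-lactamase substrate loading at room temperature.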

[5] = molecular target: Glucocorticoid receptor (Homo sapiens) (UniProt P04150); experiment: GR-GFP Redistribution (AID 450;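 active = compounds whose dose series gives a full or clear partial fitted curve of increased nuclear translocation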; note: potency is the fitted concentration of half-maximal effect); settings: U2OS GR-GFP nuclear translocation, laser cytometry, 2 h
[6] = molecular target: Glucocorticoid receptor (Homo sapiens) (UniProt P04150); experiment: GR-EFC Redistribution (AID 451; calls by dose curve; note: potency is the fitted concentration of half-maximal effect); settings: CHO-K1 GR-EFC translocation, beta-gal luminescence, 2 h
How it was run: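 CHO-K1 cells stably expressing nuclear-localized β-gal enzyme acceptor and GR fused C-terminally to the enzyme donor fragment; ligand-driven nuclear translocation restores β-gal by complementation. Compounds titrated up to 46 uM final, 2 h at 37 °C; luminescence read.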

[7] = molecular target: Mitogen-activated protein kinase 10 (Mus musculus) (UniProt Q61831); experiment: JNK3 AlphaScreen Assay (AID 530; active = well fitted curve in either direction with a large enough effect, not every such curve was filed as active;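 note: kinase came from lysate of stimulated human HepG2 cells; signal reports phosphorylation of biotinylated GST-cJun 1-79 at Ser73 with 10 µM ATP; % is set by controls: 0 for no effect and ±100 for the full control effect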); settings: JNK3 lysate, c-Jun phosphorylation; series mostly up to 11.4 µM
How it was run: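 Biotinylated GST-cJun(1-79) served as substrate for JNK3 in HepG2 lysates stimulated with IL-1beta and TNF-alpha. ATP was 10 uM final, pH 7.6. Ser73 phosphorylation was quantified by AlphaScreen (680 nm excitation).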

[8] = molecular target: 3',5'-cyclic-AMP phosphodiesterase 4B (Homo sapiens) (UniProt Q07343); experiment: qHTS Assay for Inhibitors of PDE-IV (AID 607; active = well fitted activation curve with a large enough effect in the main read-out, with a control signal flat, not every such curve was filed as active; note: % of control where 0% means no effect); settings: HEK293 ACTOne CNG channel cells, membrane potential fluorescence; series mostly up to 22.9 µM
How it was run: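 ACTOne HEK293 cells carry a modified cAMP-gated CNG channel and express endogenous PDE4; plated 1000 cells/well, compounds up to 22.9 uM final. Membrane-potential dye fluorescence (ex 535/em 590) was read; parental cells received 10 uM forskolin + 100 uM RO 20-1724.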

[9] = molecular target: ATP-dependent 6-phosphofructokinase (Trypanosoma brucei brucei) (UniProt O15648); experiment: qHTS Assay to Find Inhibitors of T. brucei phosphofructokinase: hit validation (AID 492961); settings: T. brucei PFK, ADP-Glo luminescence; series mostly up to 51.4 µM
How it was run: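 Percent activity derived from corrected luminescence, normalized between 0x and 1x enzyme controls, then fitted to concentration-response curves. Conditions: 1.25 nM PFK, 0.1 mM ATP, 0.5 mM F6P, 45 min RT.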

[10] = molecular target: Luciferin 4-monooxygenase (Photinus pyralis) (UniProt P08659); experiment: Biochemical firefly luciferase enzyme assay for NPC (AID 624030);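 note: purified P. pyralis luciferase at 10 nM with luciferin and ATP substrate; 0% = DMSO and -100% = full luciferase inhibition by PTC124 control; nearly all actives have a fitted effect of over 70% in size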; settings: purified P. pyralis luciferase, luminescence, 5 min; series mostly up to 58.6 µM
How it was run: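 Counter-screen for direct inhibition of the luciferase enzyme by approved-drug library compounds, run at 10 nM enzyme in 50 mM Tris acetate (final). Luminescence was read within 5 min of enzyme-buffer addition and normalized to PTC124 versus DMSO (0%).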

[11] = S16 Schwann cell viability assay (CellTiter-Glo assay) (AID 624031); settings: S16 rat Schwann cells viability, 24 h; series mostly up to 57.5 µM;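 note: native untransfected S16 rat Schwann cells; cellular ATP luminescence as a viability measure; plate controls were DMSO-treated cells for no effect and cell-free wells for full effect; nearly all actives have a fitted effect of over 70% in size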
How it was run: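 Parental S16 cells, 24 h compound, 37 °C. ATP-luminescence viability; DMSO = 0% activity, empty wells as reference; curves classified by fit quality and efficacy.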

[12] = S16 Schwann cell PMP22 intronic element firefly luciferase assay (AID 624032); settings: S16 rat Schwann cells, PMP22 element FLuc, 24 h; series mostly up to 57.5 µM;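 note: plate controls were DMSO for no effect and PTC124 positive control mean for full effect; nearly all actives have a fitted effect of over 30% in size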
How it was run: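 Rat S16 Schwann cells stably carrying a PMP22 intronic element-driven Fluc reporter were seeded overnight, then exposed to compounds for 24 h at 37 °C. Luminescence was normalized to PTC124 (positive control) and DMSO (0% activity).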

[13] = S16 Schwann cell PMP22 intronic element beta-lactamase assay (AID 624044; calls by dose curve;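 note: 0% = DMSO and -100% = potassium clavulanate positive control; nearly all actives have a fitted effect of over 15% in size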); settings: S16 rat Schwann cells, PMP22 element beta-lactamase FRET, 24 h; series mostly up to 38.3 µM
How it was run: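 Beta-lactamase reporter under a PMP22 intronic regulatory element in stable S16 rat Schwann cells; 24 h compound exposure. 460 nm blue signal normalized between DMSO (0%) and potassium clavulanate, with 535 nm FRET tracking viability; curves classed by r2 and response.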

[14] = qHTS profiling for inhibitors of Plasmodium falciparum proliferation (AID 504749);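 note: 0% = DMSO vehicle and full inhibition = artemisinin control; nearly all actives have a fitted effect of over 60% in size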; settings: P. falciparum in erythrocytes, SYBR Green DNA, 72 h, at 28.7 µM (top of the series)
How it was run: (§1)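 Fluorescence of SYBR Green-bound parasite DNA, read at 485/535 nm, served as the growth measure. Infected erythrocytes were cultured with compound 72 h; artemisinin (0.29 uM) and DMSO wells defined the normalization range.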

3D7 = experiment: as above; settings: P. falciparum in erythrocytes, SYBR Green DNA, 72 h; series mostly up to 28.7 µM
How it was run: as §1

7G8 = experiment: as above; settings: P. falciparum in erythrocytes, SYBR Green DNA, 72 h; series mostly up to 28.7 µM
How it was run: as §1

AA1029 = experiment: as above; settings: P. falciparum in erythrocytes, SYBR Green DNA, 72 h; series mostly up to 28.7 µM
How it was run: as §1

AS120 = experiment: as above; settings: P. falciparum in erythrocytes, SYBR Green DNA, 72 h; series mostly up to 28.7 µM
How it was run: as §1

ATS189 = experiment: as above; settings: P. falciparum in erythrocytes, SYBR Green DNA, 72 h; series mostly up to 28.7 µM
How it was run: as §1

ATS95 = experiment: as above; settings: P. falciparum in erythrocytes, SYBR Green DNA, 72 h; series mostly up to 28.7 µM
How it was run: as §1

C2A = experiment: as above; settings: P. falciparum in erythrocytes, SYBR Green DNA, 72 h; series mostly up to 28.7 µM
How it was run: as §1

CP185 = experiment: as above; settings: P. falciparum in erythrocytes, SYBR Green DNA, 72 h; series mostly up to 28.7 µM
How it was run: as §1

CP191 = experiment: as above; settings: P. falciparum in erythrocytes, SYBR Green DNA, 72 h; series mostly up to 28.7 µM
How it was run: as §1

CP192 = experiment: as above; settings: P. falciparum in erythrocytes, SYBR Green DNA, 72 h; series mostly up to 28.7 µM
How it was run: as §1

CP194 = experiment: as above; settings: P. falciparum in erythrocytes, SYBR Green DNA, 72 h; series mostly up to 28.7 µM
How it was run: as §1

CP201 = experiment: as above; settings: P. falciparum in erythrocytes, SYBR Green DNA, 72 h; series mostly up to 28.7 µM
How it was run: as §1

CP203 = experiment: as above; settings: P. falciparum in erythrocytes, SYBR Green DNA, 72 h; series mostly up to 28.7 µM
How it was run: as §1

CP211 = experiment: as above; settings: P. falciparum in erythrocytes, SYBR Green DNA, 72 h; series mostly up to 28.7 µM
How it was run: as §1

CP215 = experiment: as above; settings: P. falciparum in erythrocytes, SYBR Green DNA, 72 h; series mostly up to 28.7 µM
How it was run: as §1

CP217 = experiment: as above; settings: P. falciparum in erythrocytes, SYBR Green DNA, 72 h; series mostly up to 28.7 µM
How it was run: as §1

CP237 = experiment: as above; settings: P. falciparum in erythrocytes, SYBR Green DNA, 72 h; series mostly up to 28.7 µM
How it was run: as §1

CP238 = experiment: as above; settings: P. falciparum in erythrocytes, SYBR Green DNA, 72 h; series mostly up to 28.7 µM
How it was run: as §1

CP247 = experiment: as above; settings: P. falciparum in erythrocytes, SYBR Green DNA, 72 h; series mostly up to 28.7 µM
How it was run: as §1

CP250 = experiment: as above; settings: P. falciparum in erythrocytes, SYBR Green DNA, 72 h; series mostly up to 28.7 µM
How it was run: as §1

Sequence of Glucocorticoid receptor (Homo sapiens) (P04150 whole entry, looked up, the tested form may be a part): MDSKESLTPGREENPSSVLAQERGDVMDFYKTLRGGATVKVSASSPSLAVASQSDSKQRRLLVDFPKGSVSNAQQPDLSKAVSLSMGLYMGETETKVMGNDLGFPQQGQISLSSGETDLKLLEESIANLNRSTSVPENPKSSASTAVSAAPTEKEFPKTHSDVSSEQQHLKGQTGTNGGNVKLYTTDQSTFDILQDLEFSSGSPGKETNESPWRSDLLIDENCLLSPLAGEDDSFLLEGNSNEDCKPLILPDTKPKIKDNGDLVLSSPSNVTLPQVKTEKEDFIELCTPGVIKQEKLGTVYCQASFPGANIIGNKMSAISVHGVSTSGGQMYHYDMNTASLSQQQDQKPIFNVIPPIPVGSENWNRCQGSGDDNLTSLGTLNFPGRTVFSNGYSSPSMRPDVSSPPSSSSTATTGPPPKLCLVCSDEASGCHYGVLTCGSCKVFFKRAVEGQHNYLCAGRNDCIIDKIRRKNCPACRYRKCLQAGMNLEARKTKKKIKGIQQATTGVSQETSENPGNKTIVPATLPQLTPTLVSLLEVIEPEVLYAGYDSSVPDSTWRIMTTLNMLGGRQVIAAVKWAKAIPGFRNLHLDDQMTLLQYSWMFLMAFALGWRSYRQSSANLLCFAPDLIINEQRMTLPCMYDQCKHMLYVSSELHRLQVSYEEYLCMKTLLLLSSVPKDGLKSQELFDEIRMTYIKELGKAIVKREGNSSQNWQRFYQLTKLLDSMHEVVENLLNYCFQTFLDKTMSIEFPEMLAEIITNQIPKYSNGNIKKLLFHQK
Sequence of Luciferin 4-monooxygenase (Photinus pyralis) (P08659 whole entry, looked up): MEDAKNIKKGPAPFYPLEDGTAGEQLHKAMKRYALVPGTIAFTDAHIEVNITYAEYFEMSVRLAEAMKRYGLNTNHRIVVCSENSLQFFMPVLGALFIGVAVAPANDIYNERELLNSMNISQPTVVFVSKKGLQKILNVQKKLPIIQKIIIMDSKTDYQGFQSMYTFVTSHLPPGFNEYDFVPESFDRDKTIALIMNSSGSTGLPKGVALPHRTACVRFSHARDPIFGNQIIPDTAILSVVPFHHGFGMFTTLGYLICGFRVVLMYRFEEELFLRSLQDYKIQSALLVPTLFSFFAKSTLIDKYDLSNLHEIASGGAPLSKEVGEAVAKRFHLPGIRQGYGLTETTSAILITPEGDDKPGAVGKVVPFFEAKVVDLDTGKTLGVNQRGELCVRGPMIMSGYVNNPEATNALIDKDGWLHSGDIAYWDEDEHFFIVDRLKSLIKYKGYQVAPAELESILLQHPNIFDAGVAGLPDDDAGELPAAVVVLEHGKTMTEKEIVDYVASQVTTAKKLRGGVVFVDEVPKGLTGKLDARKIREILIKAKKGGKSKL
Sequence of Lysosomal acid glucosylceramidase (Homo sapiens) (P04062 whole entry, looked up): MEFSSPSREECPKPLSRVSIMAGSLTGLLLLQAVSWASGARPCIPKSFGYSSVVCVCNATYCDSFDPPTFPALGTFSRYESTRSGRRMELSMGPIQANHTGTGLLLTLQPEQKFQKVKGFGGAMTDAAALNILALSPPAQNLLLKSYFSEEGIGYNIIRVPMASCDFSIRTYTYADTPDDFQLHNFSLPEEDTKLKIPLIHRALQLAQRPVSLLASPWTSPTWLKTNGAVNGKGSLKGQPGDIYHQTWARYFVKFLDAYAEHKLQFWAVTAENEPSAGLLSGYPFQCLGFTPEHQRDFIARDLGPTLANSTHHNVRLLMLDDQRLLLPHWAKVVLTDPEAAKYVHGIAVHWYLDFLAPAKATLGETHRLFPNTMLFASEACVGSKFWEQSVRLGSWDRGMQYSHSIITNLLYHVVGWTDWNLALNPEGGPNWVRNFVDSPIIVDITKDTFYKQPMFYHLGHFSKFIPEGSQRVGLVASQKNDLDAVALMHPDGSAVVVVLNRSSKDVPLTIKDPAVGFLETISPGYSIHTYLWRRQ
Sequence of ATP-dependent 6-phosphofructokinase (Trypanosoma brucei brucei) (O15648 whole entry, looked up): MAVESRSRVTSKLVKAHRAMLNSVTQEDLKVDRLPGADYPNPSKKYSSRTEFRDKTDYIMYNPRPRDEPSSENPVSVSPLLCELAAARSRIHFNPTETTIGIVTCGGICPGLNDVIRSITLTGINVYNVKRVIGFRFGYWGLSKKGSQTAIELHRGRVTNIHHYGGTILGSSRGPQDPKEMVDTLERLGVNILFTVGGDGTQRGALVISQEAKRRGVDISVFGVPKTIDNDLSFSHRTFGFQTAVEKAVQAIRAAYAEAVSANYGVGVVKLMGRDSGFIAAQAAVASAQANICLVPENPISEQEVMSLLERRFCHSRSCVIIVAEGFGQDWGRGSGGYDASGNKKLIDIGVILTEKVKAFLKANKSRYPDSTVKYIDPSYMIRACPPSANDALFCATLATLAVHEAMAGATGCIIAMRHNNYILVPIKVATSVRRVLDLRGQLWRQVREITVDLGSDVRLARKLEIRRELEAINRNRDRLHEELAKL
Sequence of 3',5'-cyclic-AMP phosphodiesterase 4B (Homo sapiens) (Q07343 whole entry, looked up): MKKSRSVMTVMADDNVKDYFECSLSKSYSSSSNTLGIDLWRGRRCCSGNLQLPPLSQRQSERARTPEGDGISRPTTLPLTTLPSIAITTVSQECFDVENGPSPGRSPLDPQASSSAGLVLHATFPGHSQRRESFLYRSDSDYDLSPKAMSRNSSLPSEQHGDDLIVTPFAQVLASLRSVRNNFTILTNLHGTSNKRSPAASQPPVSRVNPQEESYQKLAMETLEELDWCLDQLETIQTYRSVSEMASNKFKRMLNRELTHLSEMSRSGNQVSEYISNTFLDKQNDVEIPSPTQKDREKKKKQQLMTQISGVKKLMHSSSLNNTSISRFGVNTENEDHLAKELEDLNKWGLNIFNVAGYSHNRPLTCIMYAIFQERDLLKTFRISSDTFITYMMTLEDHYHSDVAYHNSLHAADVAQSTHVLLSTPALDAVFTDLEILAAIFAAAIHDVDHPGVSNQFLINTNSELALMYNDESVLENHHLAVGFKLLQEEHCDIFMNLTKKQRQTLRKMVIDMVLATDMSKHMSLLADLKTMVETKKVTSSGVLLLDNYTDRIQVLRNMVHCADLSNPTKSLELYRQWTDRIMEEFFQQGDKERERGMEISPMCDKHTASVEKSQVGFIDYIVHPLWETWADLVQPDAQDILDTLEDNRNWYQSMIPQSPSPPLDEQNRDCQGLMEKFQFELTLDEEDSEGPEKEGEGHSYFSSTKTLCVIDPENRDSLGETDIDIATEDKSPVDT

Cc1onc(-c2c(F)cccc2Cl)c1C(=O)N[C@@H]1C(=O)N2[C@H]1SC(C)(C)[C@H]2C(=O)O
inactive: Potency [1] > 11.4 µM | activity change, negative = inhibition [2] -24% | activity change, negative = inhibition [3] 13.8% | activity, negative = inhibition [4] 5.59% | Potency [5] > 46 µM | Potency [6] > 9.22 µM | Potency [7] | Potency [8] | outcome [9] | outcome [10] | Potency [11] | Potency [12] | outcome [13] | activity, negative = inhibition ([14]; parasite line A) 1.43% | activity, negative = inhibition ([14]; parasite line B) 6.57% | Potency (3D7) | Potency (7G8) | Potency (AA1029) | Potency (AS120) | Potency (ATS189) | Potency (ATS95) | Potency (C2A) | Potency (CP185) | Potency (CP191) | Potency (CP192) | Potency (CP194) | Potency (CP201) | Potency (CP203) | Potency (CP211) | Potency (CP215) | Potency (CP217) | Potency (CP237) | Potency (CP238) | Potency (CP247) | Potency (CP250)

From PubChem BioAssay (NCATS)
